Reference: PubChem BioAssay (NCATS)
Several values for one entry are separate records, joined by “and”; a condition that tells them apart may be missing. Equal values may be shown once. Results filed as inconclusive are left out. Activity calls are given as the source filed them. Unless noted, calls follow the shape of the full dose curve.

Legend:
[1] = biological target: Estrogen receptor (Homo sapiens) (UniProt P03372); experiment: qHTS assay for small molecule agonists of estrogen receptor alpha signaling (AID 588514);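 also: 0% = vehicle only and 100% = reference agonist; nearly all actives have a fitted effect of over 70% in size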
Procedure, shortened: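 Cells were plated at 5000/well, incubated 4 hrs at 37 C, dosed with compound titration series, incubated 18 hrs at 37 C, loaded with CCF4 dye for 2 hrs at RT, then fluorescence was read.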

[2] = biological target: Glucocorticoid receptor (Homo sapiens) (UniProt P04150); experiment: qHTS assay for small molecule agonists of glucocorticoid receptor signaling (AID 588532; active = well fitted curve in the direction sought with a large enough effect in the signal ratio, with a control signal flat; the % refers to the signal ratio;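 also: 100% = dexamethasone at 0.1 µM and 0% = DMSO only wells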); details: HeLa MMTV-bla, beta-lactamase ratio, agonist, 18 h; activation: stronger effect = higher value, percent of dexamethasone control, DMSO zero
Procedure, shortened: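 Quantitative HTS using CellSensor MMTV-bla HeLa cells in charcoal/dextran-treated serum; compounds tested up to 92 uM. After 18 h at 37 C, CCF4 dye reported reporter induction.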

[3] = biological target: Glucocorticoid receptor (Homo sapiens) (UniProt P04150); experiment: qHTS assay for small molecule antagonists of glucocorticoid receptor signaling (AID 588533; active = well fitted inhibition curve with a large enough effect in the signal ratio, with a control signal flat, not every such curve was filed as active; the % refers to the signal ratio;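 also: cells stimulated with 2 nM dexamethasone as agonist; % is scaled to controls: 0 for no effect and ±100 for the full control effect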)
Procedure, shortened: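 Antagonist-mode qHTS: compound titrations added to GRE-bla HeLa cells, then dexamethasone 2 nM final; 18 h, 37 C. CCF4 FRET fluorescence normalized to dexamethasone and DMSO; IC50 from Hill fit.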

[4] = biological target: Peroxisome proliferator-activated receptor gamma (Homo sapiens) (UniProt P37231); experiment: qHTS assay for small molecule agonists of peroxisome proliferator-activated receptor gamma signaling (AID 588536; active = well fitted curve in the direction sought with a large enough effect in the signal ratio, with a control signal flat, not every such curve was filed as active; the % refers to the signal ratio;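 also: 0% = DMSO basal wells and 100% = rosiglitazone at 2 µM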)
Procedure, shortened: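 PPAR-gamma-UAS-bla HEK293 cells in medium with 1% charcoal/dextran-treated FBS were exposed to compounds for 16 h at 37 C. Beta-lactamase activity was read with CCF4 substrate (405 nm excitation, 460/530 nm emission).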

[5] = biological target: Vitamin D3 receptor (Homo sapiens) (UniProt P11473); experiment: qHTS assay for small molecule agonists of vitamin D receptor signaling (AID 588543);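 also: 0% = DMSO basal and 100% = reference agonist control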
Procedure, shortened: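 VDR-UAS-bla HEK293T cells, 2000/well, 2% charcoal-stripped FBS; compound titration 16 h at 37 C; CCF4 beta-lactamase ratio read. Normalized to 50 nM 1-alpha,25-dihydroxyvitamin D3 (100%) and DMSO; Hill fit gives EC50, efficacy.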

[6] = biological target: Thyroid hormone receptor beta (Homo sapiens) (UniProt P10828); experiment: qHTS assay for small molecule agonists of thyroid hormone receptor beta signaling (AID 588545);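 also: 0% = DMSO only and 100% = 10 nM T3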
Procedure, shortened: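 TR-UAS-bla GripTite HEK 293 cells (2500/well, medium with 2% charcoal/dextran FBS) were treated in agonist mode for 18 h at 37 C, titrated. Beta-lactamase was read by CCF4 ratio after 2 h; normalized to 10 nM T3 (100%) and DMSO, Hill-fitted for EC50 and efficacy.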

[7] = qHTS assay for small molecule antagonists of retinoid X receptor alpha signaling (AID 588546; active = well fitted inhibition curve with a large enough effect in the signal ratio, with a control signal flat, not every such curve was filed as active; the % refers to the signal ratio;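 also: cells stimulated with 9-cis-retinoic acid as agonist; % is scaled to controls: 0 for no effect and ±100 for the full control effect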); details: HEK293T RXRa-UAS-bla, beta-lactamase ratio, antagonist mode; measured here: W530 green channel, cytotoxicity proxy
Procedure, shortened: (§1)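 Beta-lactamase reporter inhibition, read as CCF4 fluorescence ratio (ex 405, em 460/530 nm) after 2 h at RT. HEK293T UAS-bla cells, 2500/well, were stimulated with 9-cis-RA at 500 or 100 nM final alongside test compound for 18 h at 37 C.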

[8] = biological target: Retinoic acid receptor RXR-alpha (Homo sapiens) (UniProt P19793); experiment: as above; details: HEK293T RXRa-UAS-bla, beta-lactamase ratio, antagonist mode
Procedure, shortened: as §1

[9] = biological target: Thyroid hormone receptor beta (Homo sapiens) (UniProt P10828); experiment: qHTS assay for small molecule antagonists of thyroid hormone receptor beta signaling (AID 588547; active = well fitted inhibition curve with a large enough effect in the signal ratio, with a control signal flat, not every such curve was filed as active; the % refers to the signal ratio;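 also: cells stimulated with 0.4 nM T3 agonist during compound exposure; series mostly up to about 77 µM; % is scaled to controls: 0 for no effect and ±100 for the full control effect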); details: TR-UAS-bla HEK293, beta-lactamase ratio, antagonist mode, 18 h
Procedure, shortened: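 Inhibition of T3-driven (0.4nM final) beta-lactamase reporter activity was measured over 0.59 nM to 92 uM compound after 18 h at 37 C. The cells were GripTite HEK293 TR-UAS-bla in charcoal/dextran-stripped serum, with CCF4 ratio read-out and IC50 from Hill fits.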

[10] = qHTS assay for small molecule activators of the p53 signaling pathway (AID 651743; active = well fitted activation curve with a large enough effect in the signal ratio, not every such curve was filed as active; the % refers to the signal ratio; also: potency is read from the fitted curve at half-maximal effect; as to activation: series mostly up to about 92 µM; % of control where 0% means no effect); details: HCT-116 p53RE-bla, beta-lactamase FRET ratio, 16 h; activation: stronger effect = higher value
Procedure, shortened: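 Read-out is fluorescence intensity from the LiveBLAzer B/G FRET substrate, added for 2 hours at room temperature after HCT-116 p53RE-bla cells had been incubated with compounds for 16 hours at 37 C.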

[11] = qHTS assay for environmental chemicals that activate the Aryl hydrocarbon Receptor (AhR) signaling pathway (AID 651777; active = well fitted curve in the direction sought with a large enough effect; an effect the other way counts as inactive or inconclusive; also: % of control where 0% means no effect; nearly all actives have a fitted effect of over 15% in size); details: 1A2-DRE human hepatoma cells, luciferase, 24 h; activation: stronger effect = higher value
Procedure, shortened: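 1A2-DRE human hepatoma reporter line; 1,200 cells/well; cmpd or DMSO 24 h, 37 C/5% CO2; One-Glo 30 min RT; luciferase lum.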

[12] = biological target: Peroxisome proliferator-activated receptor alpha (Homo sapiens) (UniProt Q07869); experiment: qHTS assay for small molecule agonists of the peroxisome proliferator-activated receptor alpha (PPARalpha) signaling pathway (AID 651778; active = well fitted curve in the direction sought with a large enough effect; an effect the other way counts as inactive or inconclusive; also: % of control where 0% means no effect); details: PathHunter PPARalpha complementation, chemiluminescence, 6 h; max response: stronger effect = higher value
Procedure, shortened: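 Chemiluminescence from complemented enzyme reported PPARalpha activation in cells after 6 hr of compound treatment at 37 C. The detection reagent was incubated for 60 min at room temperature, and compounds were scored as agonists.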

[13] = qHTS assay for small molecule agonists of the antioxidant response element (ARE) signaling pathway measured by Nrf2-dependant transcriptional activity (AID 720636; active = well fitted curve in the direction sought with a large enough effect in the repeat runs; an effect the other way counts as inactive or inconclusive;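 also: HepG2 cells with an ARE-driven luciferase reporter; % of control where 0% means no effect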)
Procedure, shortened: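 Cells: ARE-luc HepG2 with Nrf2-responsive luciferase. Medium contained 1% dialyzed FBS. Compound exposure lasted 16 hr at 37 C and 5% CO2, followed by ONE-Glo luciferase detection.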

[14] = qHTS assay for small molecule agonists of the antioxidant response element (ARE) signaling pathway measured by Nrf2-dependant transcriptional activity - cell viability counter screen (AID 720653; active = well fitted curve in the direction sought with a large enough effect in the repeat runs; an effect the other way counts as inactive or inconclusive; also: % is scaled to controls: 0 for no effect and ±100 for the full control effect); details: ARE-bla HepG2 viability, CellTiter-Glo ATP luminescence, 16 h; max response: stronger effect = lower value
Procedure, shortened: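 Cytotoxicity counter screen: intracellular ATP quantified by CellTiter-Glo luminescence in the same ARE-bla HepG2 plates, after 16 h compound exposure and a 2 h beta-lactamase substrate step.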

[15] = qHTS assay for cell viability of HEK293 cells (AID 743288; active = well fitted curve in the direction sought with a large enough effect; an effect the other way counts as inactive or inconclusive; also: % is scaled to controls: 0 for no effect and ±100 for the full control effect; nearly all actives have a fitted effect of over 50% in size); details: ATP luminescence (CellTiter-Glo), 18 h; max response: stronger effect = lower value
Procedure, shortened: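 Parental HEK293 cells, 2,000 per well, preincubated at least 5 h at 37 C, then exposed to compounds in DMSO for 18 h at 37 C. Viability by CellTiter-Glo ATP luminescence after 30 min at room temperature.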

[16] = qHTS assay for cell viability of the p53RE-bla HCT-116 cell line (AID 743292; active = well fitted curve in the direction sought with a large enough effect; an effect the other way counts as inactive or inconclusive; also: % is scaled to controls: 0 for no effect and ±100 for the full control effect; nearly all actives have a fitted effect of over 55% in size)
Procedure, shortened: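 HCT-116 p53RE-bla cells seeded 4,000/well; 5 h at 37 C; compound (DMSO) added; 16 h at 37 C; CellTiter-Glo added, 30 min RT; luminescence read.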

[17] = qHTS assay for small molecule agonists of retinoid X receptor alpha signaling (AID 588544); details: HEK293T RXRa-UAS-bla, beta-lactamase reporter, 18 h; 530 nm emission;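 as to activation: 0% = DMSO basal wells and 100% = reference agonist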
[18] = biological target: Retinoic acid receptor RXR-alpha (Homo sapiens) (UniProt P19793); experiment: as above
[19] = biological target: Nuclear receptor subfamily 1 group I member 2 (Rattus norvegicus) (UniProt Q9R1A7); experiment: qHTS assay for small molecule activators of the rat pregnane X receptor (rPXR) signaling pathway (AID 651751; call rule not given here; also: 0% is about no effect); details: rPXR reporter cells, luciferase (One-Glo), 24 h
[20] = biological target: Peroxisome proliferator-activated receptor delta (Homo sapiens) (UniProt Q03181); experiment: qHTS assay for small molecule agonists of peroxisome proliferator-activated receptor delta signaling (AID 588534);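 also: 0% = DMSO basal wells and 100% = positive control agonist at 10 µM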
Procedure, shortened: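 Fluorescence from CCF4 substrate cleavage by beta-lactamase reporter, read 2 hrs at RT, measured agonist activity. Compounds were tested with 18 hrs exposure at 37 C. Concentration-response data fitted to Hill equation.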

Thyroid hormone receptor beta (Homo sapiens), sequence (P10828 whole entry, looked up): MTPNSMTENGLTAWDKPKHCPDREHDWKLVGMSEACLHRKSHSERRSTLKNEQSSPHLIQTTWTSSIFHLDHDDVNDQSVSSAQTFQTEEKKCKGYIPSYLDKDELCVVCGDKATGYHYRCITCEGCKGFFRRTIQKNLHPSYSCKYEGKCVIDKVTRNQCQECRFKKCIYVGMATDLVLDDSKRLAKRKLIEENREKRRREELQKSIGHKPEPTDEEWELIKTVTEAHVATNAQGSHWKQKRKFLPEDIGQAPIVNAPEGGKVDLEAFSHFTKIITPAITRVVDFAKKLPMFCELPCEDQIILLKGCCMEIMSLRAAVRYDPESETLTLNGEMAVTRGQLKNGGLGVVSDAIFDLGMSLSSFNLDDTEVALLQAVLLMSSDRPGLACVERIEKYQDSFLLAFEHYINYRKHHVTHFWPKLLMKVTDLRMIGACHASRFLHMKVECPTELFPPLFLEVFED
Retinoic acid receptor RXR-alpha (Homo sapiens), sequence (P19793 whole entry, looked up): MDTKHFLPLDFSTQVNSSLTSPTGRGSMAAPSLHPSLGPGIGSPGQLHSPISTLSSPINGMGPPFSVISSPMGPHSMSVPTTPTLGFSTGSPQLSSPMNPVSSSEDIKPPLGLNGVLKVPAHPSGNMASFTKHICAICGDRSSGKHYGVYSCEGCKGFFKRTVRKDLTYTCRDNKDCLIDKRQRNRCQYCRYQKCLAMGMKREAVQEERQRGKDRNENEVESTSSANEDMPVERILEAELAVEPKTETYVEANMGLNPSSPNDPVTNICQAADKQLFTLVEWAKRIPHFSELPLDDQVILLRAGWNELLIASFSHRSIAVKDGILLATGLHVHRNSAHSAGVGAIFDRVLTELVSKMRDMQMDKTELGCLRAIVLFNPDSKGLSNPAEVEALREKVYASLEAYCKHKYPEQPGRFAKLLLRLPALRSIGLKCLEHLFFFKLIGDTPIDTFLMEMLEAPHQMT
Peroxisome proliferator-activated receptor gamma (Homo sapiens), sequence (P37231 whole entry, looked up): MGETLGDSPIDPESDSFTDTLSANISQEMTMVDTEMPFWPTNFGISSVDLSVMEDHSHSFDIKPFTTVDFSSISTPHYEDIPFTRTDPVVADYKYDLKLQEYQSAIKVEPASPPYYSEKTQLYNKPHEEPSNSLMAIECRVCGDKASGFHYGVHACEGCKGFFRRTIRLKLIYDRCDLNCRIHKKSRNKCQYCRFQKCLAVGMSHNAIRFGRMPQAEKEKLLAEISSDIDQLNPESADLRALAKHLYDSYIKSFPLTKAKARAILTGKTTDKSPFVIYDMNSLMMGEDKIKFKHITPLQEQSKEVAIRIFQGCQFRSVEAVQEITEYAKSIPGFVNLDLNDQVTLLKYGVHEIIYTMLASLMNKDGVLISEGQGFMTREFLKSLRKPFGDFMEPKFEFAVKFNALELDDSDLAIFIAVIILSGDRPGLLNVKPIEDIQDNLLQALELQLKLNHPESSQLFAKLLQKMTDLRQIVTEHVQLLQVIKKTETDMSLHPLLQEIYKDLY
Nuclear receptor subfamily 1 group I member 2 (Rattus norvegicus), sequence (Q9R1A7 whole entry, looked up): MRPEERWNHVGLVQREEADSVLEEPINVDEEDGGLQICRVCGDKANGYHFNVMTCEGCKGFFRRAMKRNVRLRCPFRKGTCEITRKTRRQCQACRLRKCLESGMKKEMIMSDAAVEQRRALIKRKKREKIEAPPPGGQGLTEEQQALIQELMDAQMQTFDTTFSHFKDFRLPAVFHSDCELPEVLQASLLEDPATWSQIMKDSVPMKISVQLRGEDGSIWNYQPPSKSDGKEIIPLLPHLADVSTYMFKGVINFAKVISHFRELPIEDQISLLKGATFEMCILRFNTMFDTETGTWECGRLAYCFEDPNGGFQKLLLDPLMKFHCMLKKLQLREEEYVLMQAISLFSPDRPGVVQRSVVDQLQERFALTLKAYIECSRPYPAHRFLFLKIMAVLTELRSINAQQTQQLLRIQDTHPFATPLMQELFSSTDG
Estrogen receptor (Homo sapiens), sequence (P03372 whole entry, looked up): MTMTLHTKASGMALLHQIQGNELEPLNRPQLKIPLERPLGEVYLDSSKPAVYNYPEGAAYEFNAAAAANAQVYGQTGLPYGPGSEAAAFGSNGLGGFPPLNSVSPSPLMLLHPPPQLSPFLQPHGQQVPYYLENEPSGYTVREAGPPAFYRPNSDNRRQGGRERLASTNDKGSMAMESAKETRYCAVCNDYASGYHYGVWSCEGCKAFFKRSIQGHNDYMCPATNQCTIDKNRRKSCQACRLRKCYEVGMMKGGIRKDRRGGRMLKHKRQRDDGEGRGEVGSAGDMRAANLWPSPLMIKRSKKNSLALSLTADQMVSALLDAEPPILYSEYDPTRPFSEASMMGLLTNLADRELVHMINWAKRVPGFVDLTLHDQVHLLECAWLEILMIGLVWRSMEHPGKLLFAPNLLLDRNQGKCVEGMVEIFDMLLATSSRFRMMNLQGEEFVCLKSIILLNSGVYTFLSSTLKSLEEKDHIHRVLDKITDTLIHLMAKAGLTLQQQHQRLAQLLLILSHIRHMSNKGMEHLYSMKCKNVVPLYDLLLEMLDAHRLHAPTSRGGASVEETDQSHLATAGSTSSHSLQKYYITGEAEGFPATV
Glucocorticoid receptor (Homo sapiens), sequence (P04150 whole entry, looked up): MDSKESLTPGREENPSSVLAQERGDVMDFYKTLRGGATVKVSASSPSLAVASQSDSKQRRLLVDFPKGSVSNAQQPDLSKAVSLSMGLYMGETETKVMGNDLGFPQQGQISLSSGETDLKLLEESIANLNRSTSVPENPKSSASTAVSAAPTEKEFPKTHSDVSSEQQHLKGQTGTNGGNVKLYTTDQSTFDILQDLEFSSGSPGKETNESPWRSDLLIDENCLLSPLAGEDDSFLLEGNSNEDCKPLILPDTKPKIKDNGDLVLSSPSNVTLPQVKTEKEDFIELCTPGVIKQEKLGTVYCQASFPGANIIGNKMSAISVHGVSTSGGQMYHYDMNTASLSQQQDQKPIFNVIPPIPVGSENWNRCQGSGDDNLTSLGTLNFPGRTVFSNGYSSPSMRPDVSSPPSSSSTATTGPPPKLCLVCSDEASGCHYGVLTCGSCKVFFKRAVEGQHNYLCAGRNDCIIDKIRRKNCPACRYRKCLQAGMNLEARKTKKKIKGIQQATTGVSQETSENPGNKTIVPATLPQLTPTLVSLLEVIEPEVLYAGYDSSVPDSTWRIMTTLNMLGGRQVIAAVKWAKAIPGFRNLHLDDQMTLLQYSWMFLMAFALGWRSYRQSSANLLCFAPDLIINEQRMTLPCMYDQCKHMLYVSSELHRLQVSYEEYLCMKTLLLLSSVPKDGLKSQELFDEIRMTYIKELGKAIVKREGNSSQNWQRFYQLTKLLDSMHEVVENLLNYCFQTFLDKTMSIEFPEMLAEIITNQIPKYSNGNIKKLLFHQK
Peroxisome proliferator-activated receptor alpha (Homo sapiens), sequence (Q07869 whole entry, looked up): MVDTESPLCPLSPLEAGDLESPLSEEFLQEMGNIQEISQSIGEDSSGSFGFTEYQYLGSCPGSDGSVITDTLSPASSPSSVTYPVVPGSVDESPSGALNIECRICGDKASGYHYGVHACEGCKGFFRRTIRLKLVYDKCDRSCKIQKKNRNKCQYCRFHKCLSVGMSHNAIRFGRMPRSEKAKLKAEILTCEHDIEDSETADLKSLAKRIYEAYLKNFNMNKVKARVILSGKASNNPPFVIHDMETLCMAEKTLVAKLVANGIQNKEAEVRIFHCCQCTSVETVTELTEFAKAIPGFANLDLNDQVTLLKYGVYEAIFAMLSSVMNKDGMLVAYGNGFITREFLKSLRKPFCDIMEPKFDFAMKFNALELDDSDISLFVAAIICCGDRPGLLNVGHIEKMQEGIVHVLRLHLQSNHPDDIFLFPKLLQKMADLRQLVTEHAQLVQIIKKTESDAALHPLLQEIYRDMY
Peroxisome proliferator-activated receptor delta (Homo sapiens), sequence (Q03181 whole entry, looked up): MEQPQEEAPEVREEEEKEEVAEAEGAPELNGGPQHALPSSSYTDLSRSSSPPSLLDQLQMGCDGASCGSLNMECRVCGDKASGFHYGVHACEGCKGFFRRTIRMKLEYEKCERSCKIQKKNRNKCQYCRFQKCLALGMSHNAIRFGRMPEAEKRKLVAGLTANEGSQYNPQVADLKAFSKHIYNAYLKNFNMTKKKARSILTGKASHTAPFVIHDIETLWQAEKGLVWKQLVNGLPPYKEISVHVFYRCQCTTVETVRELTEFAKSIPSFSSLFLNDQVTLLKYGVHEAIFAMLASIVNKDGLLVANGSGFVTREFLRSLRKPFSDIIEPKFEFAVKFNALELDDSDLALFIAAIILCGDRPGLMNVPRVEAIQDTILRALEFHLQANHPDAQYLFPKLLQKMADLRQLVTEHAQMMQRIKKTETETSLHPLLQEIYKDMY
Vitamin D3 receptor (Homo sapiens), sequence (P11473 whole entry, looked up): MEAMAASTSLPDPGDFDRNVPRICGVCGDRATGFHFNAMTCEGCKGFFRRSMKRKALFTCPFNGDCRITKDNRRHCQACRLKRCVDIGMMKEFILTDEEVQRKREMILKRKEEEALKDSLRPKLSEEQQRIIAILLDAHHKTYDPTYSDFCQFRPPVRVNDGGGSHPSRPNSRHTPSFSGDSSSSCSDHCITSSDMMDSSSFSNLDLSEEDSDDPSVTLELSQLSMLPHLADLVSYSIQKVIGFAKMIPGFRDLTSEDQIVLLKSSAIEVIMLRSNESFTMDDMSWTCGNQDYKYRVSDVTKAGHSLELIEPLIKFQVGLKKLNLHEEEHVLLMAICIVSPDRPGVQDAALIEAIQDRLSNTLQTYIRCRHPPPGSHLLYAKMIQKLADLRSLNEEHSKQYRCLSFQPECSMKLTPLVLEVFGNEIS

Clc1ccc([C@]2(Cn3cncn3)C[C@@H](Br)CO2)c(Cl)c1
inactive: Potency [1] | activation [2] 7.46% and -5.85% | Potency [3] | Potency [4] | outcome [5] | Potency [6] | max response [8] -12.9% and -9.53% | activity change % (negative = inhibition) [9] -4.77% and -5.66% | activation [10] -0.258% and -3.95% | activation [11] 3.17% and 2.53% | max response [12] -0.572% and -0.644% | Potency [13] | max response [14] -16.1% and 0.925% | max response [15] -21.9% and -13.3% | Potency [16]
-15.6% and -7.06%: max response [7]

CNC(=O)Oc1ccc(N(C)C)c(C)c1
-12.9%: max response [7]
inactive: Potency [1] | activation [2] -10.5% | Potency [3] | Potency [4] | outcome [5] | Potency [18] | Potency [6] | max response [8] 7.08% | activity change % (negative = inhibition) [9] -0.485% | activation [10] 2.89% | activation [11] 3.59% | max response [12] -2.96% | Potency [13] | max response [14] 5.88% | max response [15] -1.07% | Potency [16] | max response [19] 2.85%
-30.4%: max response [17]

CCCCC(O)(Cn1cncn1)c1ccc(Cl)cc1Cl (stereo not given)
-3.36%: max response [7]
inactive: Potency [1] | Potency [3] | outcome [5] | max response [8] -17.2% | activation [10] -5.41% | activation [11] 2.7% | max response [12] 9.57% | max response [14] -0.171% | max response [15] -16.7% | Potency [16]

CCOc1nc(F)cc2nc(S(=O)(=O)Nc3c(Cl)cccc3Cl)nn12
3.57%: max response [17]
inactive: Potency [1] | activation [2] 0.859% | outcome [20] | outcome [5] | Potency [18] | Potency [6] | max response [8] -25.7% | activity change % (negative = inhibition) [9] -10.3% | activation [10] 1.78% | activation [11] -0.921% | max response [12] -2.41% | Potency [13] | max response [14] -9.33% | max response [15] -11.2% | Potency [16] | max response [19] 1.99%
6.95%: max response [7]

CCOP(=O)(NC(C)C)Oc1ccc(S(C)(=O)=O)c(C)c1 (stereo not given)
-11.4%: max response [7]
inactive: Potency [1] | activation [2] 2.64% | Potency [3] | Potency [4] | outcome [5] | Potency [6] | max response [8] 6.87% | activity change % (negative = inhibition) [9] 9.01% | activation [10] 0.006% | activation [11] 1.16% | max response [12] -2.16% | Potency [13] | max response [14] -4.32% | max response [15] -9.88% | Potency [16] | max response [19] 4.77%

CO/N=C(/C(=O)OC)c1ccccc1COc1ccccc1C
inactive: Potency [1] | activation [2] -0.293% | outcome [5] | Potency [18] | Potency [6] | activity change % (negative = inhibition) [9] -29.5% | activation [11] 13.1% | max response [12] 5.1% | Potency [13] | max response [14] -19.8% | max response [15] -26.1% | Potency [16]
13.9%: max response [17]
active: Potency [10] 25.1 µM

Cc1cccc2sc3nncn3c12
0.611%: max response [17]
-10.6%: max response [7]
inactive: Potency [1] | outcome [20] | Potency [4] | Potency [18] | Potency [6] | max response [8] 2.1% | activity change % (negative = inhibition) [9] 6.25% | activation [10] 2.35% | activation [11] -0.0294% | max response [12] -0.811% | max response [14] 0.787% | max response [15] -3.66% | Potency [16]

CCSC(=O)N(CC)C1CCCCC1
12.6%: max response [7]
inactive: Potency [1] | activation [2] -1.4% | Potency [3] | outcome [20] | outcome [5] | Potency [18] | Potency [6] | max response [8] 16.6% | max response [12] -3.86% | Potency [13] | max response [14] 13.6% | max response [15] 10.3% | max response [19] -10.9%
-3.68%: max response [17]

CC1(C)CCC(Cc2ccc(Cl)cc2)C1(O)Cn1cncn1 (stereo not given)
inactive: Potency [1] | outcome [20] | outcome [5] | Potency [18] | Potency [6] | max response [8] -14.3% | activation [11] -1.24% | max response [12] -1.67% | Potency [13] | max response [14] -10.5% | max response [15] -17.8% | Potency [16]
16.6%: max response [17]
-14.2%: max response [7]

Nc1nc(N)nc(Cl)n1
-8.55% and -12.5% and -6.12%: max response [17]
-6.94% and -9.26% and -7.48%: max response [7]
inactive: Potency [1] | activation [2] -0.33% and 1.13% | Potency [3] | Potency [4] | Potency [18] | Potency [6] | max response [8] -8.75% and -3.8% and 6.06% | activity change % (negative = inhibition) [9] -10% and 5.94% and 4.29% | activation [10] 14% and -1.73% | activation [11] 0.466% and 6.68% and -2.27% | max response [12] 0.345% and 0.412% and -1.56% | Potency [13] | max response [14] -27.2% and -2.73% and -17.4% | Potency [16] | max response [19] 0.0938% and 1.1% and -0.658%

CC(C)(C)C(=O)[C@H](Oc1ccc(Cl)cc1)n1cncn1
inactive: Potency [1] | activation [2] -0.211% | Potency [3] | outcome [20] | Potency [4] | outcome [5] | Potency [18] | Potency [6] | max response [8] -22% | activity change % (negative = inhibition) [9] -10.2% | activation [10] -5.19% | activation [11] 3.75% | max response [12] -2.36% | Potency [13] | max response [14] -6.65% | max response [15] -16.1% | Potency [16]
21.3%: max response [17]
20.1%: max response [7]
